# In paper PMC8384837, “Expanding the binding specificity for RNA recognition by a PUF domain”:
# Residue numbers refer to the chain shown, from its start.
# What was measured:
# Assay in all cases: yeast three-hybrid, YBZ-1, SC-Leu-His + 0.5 mM 3-AT, 4 days
# Details in all cases: tags: N-Gal4 AD-HA kept; label: inside an RPR1-promoter hybrid RNA with tandem MS2 sites; ssRNA
# PUM1 PUF domain R5-NDI = PUM1 PUF domain R5-NDI (Homo sapiens, UniProt Q14671 828-1176, C1007N;R1008D;Q1011I)
# Procedure, shortened: (§1)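 Sequencing with Illumina followed PCR amplification of the repeat regions from transformants grown four days on SC-Leu (input) or SC-Leu-His + 0.5 mM 3-AT (selection). The transformants were strain YBZ-1 with a LexA–MS2 coat fusion and a HIS3 reporter, carrying Pumilio-1 PUF domain libraries and matching RNA elements. The interaction score is the log change in variant frequency from input to selection, computed in log2 with a pseudocount of 1 for absent variants.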
# PUM1 PUF domain R5-KYF = PUM1 PUF domain R5-KYF (Homo sapiens, UniProt Q14671 828-1176, C1007K;R1008Y;Q1011F)
# Procedure, shortened: as §1
# PUM1 PUF domain R5-SNR = PUM1 PUF domain R5-SNR (Homo sapiens, UniProt Q14671 828-1176, C1007S;R1008N;Q1011R)
# Procedure, shortened: as §1
# PUM1 PUF domain R5-DQR = PUM1 PUF domain R5-DQR (Homo sapiens, UniProt Q14671 828-1176, C1007D;R1008Q;Q1011R)
# Procedure, shortened: as §1
# PUM1 PUF domain R5-HRP = PUM1 PUF domain R5-HRP (Homo sapiens, UniProt Q14671 828-1176, C1007H;Q1011P)
# Procedure, shortened: as §1
# PUM1 PUF domain R6-TYE = target: T1, PUM1 PUF domain R6-TYE (Homo sapiens, UniProt Q14671 828-1176, N1043T;Q1047E)
# T1 sequence: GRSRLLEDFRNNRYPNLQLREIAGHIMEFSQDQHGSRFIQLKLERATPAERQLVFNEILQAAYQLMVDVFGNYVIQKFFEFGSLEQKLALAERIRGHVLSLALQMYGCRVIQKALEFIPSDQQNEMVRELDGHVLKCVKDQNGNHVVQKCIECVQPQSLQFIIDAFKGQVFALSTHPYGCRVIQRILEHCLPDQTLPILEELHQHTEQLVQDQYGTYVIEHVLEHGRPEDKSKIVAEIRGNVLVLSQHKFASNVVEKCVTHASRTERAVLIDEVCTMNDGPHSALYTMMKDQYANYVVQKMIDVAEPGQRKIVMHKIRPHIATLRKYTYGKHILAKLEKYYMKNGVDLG
# Procedure, shortened: as §1
# PUM1 PUF domain R6-TWL = target: T2, PUM1 PUF domain R6-TWL (Homo sapiens, UniProt Q14671 828-1176, N1043T;Y1044W;Q1047L)
# T2 sequence: T1 sequence with Y217W, E220L
# Procedure, shortened: as §1
# PUM1 PUF domain R6-LYC = target: T3, PUM1 PUF domain R6-LYC (Homo sapiens, UniProt Q14671 828-1176, N1043L;Q1047C)
# T3 sequence: T1 sequence with T216L, E220C
# Procedure, shortened: as §1
# PUM1 PUF domain R5-QRW = PUM1 PUF domain R5-QRW (Homo sapiens, UniProt Q14671 828-1176, C1007Q;Q1011W)
# Procedure, shortened: as §1
# PUM1 PUF domain R8-LWK = PUM1 PUF domain R8-LWK (Homo sapiens, UniProt Q14671 828-1176, N1122L;Y1123W;Q1126K)
# Procedure, shortened: as §1
# PUM1 PUF domain R3-ARC = PUM1 PUF domain R3-ARC (Homo sapiens, UniProt Q14671 828-1176, C935A;Q939C)
# Procedure, shortened: as §1
# PUM1 PUF domain R8-KRA = PUM1 PUF domain R8-KRA (Homo sapiens, UniProt Q14671 828-1176, N1122K;Y1123R;Q1126A)
# Procedure, shortened: as §1
# PUM1 PUF domain R3-GFF = PUM1 PUF domain R3-GFF (Homo sapiens, UniProt Q14671 828-1176, C935G;R936F;Q939F)
# Procedure, shortened: as §1
# PUM1 PUF domain R3-GVE = PUM1 PUF domain R3-GVE (Homo sapiens, UniProt Q14671 828-1176, C935G;R936V;Q939E)
# Procedure, shortened: as §1
# PUM1 PUF domain R3-TWG = PUM1 PUF domain R3-TWG (Homo sapiens, UniProt Q14671 828-1176, C935T;R936W;Q939G)
# Procedure, shortened: as §1
# PUM1 PUF domain R1-GRS = PUM1 PUF domain R1-GRS (Homo sapiens, UniProt Q14671 828-1176, S863G;Q867S)
# Procedure, shortened: as §1
# PUM1 PUF domain R1-KSS = PUM1 PUF domain R1-KSS (Homo sapiens, UniProt Q14671 828-1176, S863K;R864S;Q867S)
# Procedure, shortened: as §1
sequence,measurement,setting,value
GGCUAGAACUAGUGGAUCCCCCGGCGCCCGGCGGCUCGAGCCCGGGUAAGUGUUAAUAGUCUGCAUGCCGCCGGGCGCCAUGCCUGCAGGUCGACUCUAGAAAACAUG,binding signal,PUM1 PUF domain R5-NDI,3.04 log2 enrichment (interaction score)
same,binding signal,PUM1 PUF domain R5-KYF,3.92 log2 enrichment (interaction score)
same,binding signal,PUM1 PUF domain R5-SNR,4.01 log2 enrichment (interaction score)
same,binding signal,PUM1 PUF domain R5-DQR,1.66 log2 enrichment (interaction score)
same,binding signal,PUM1 PUF domain R5-HRP,3.28 log2 enrichment (interaction score)
GGCUAGAACUAGUGGAUCCCCCGGCGCCCGGCGGCUCGAGCCCGGGUAAGUGAAAAUAGUCUGCAUGCCGCCGGGCGCCAUGCCUGCAGGUCGACUCUAGAAAACAUG,binding signal,PUM1 PUF domain R6-TYE,3.51 log2 enrichment (interaction score)
same,binding signal,PUM1 PUF domain R6-TWL,5.21 log2 enrichment (interaction score)
same,binding signal,PUM1 PUF domain R6-LYC,3.19 log2 enrichment (interaction score)
GGCUAGAACUAGUGGAUCCCCCGGCGCCCGGCGGCUCGAGCCCGGGUAAGUGUCAAUAGUCUGCAUGCCGCCGGGCGCCAUGCCUGCAGGUCGACUCUAGAAAACAUG,binding signal,PUM1 PUF domain R5-SNR,6.17 log2 enrichment (interaction score)
same,binding signal,PUM1 PUF domain R5-DQR,3.91 log2 enrichment (interaction score)
same,binding signal,PUM1 PUF domain R5-QRW,0.43 log2 enrichment (interaction score)
same,binding signal,PUM1 PUF domain R5-HRP,1.78 log2 enrichment (interaction score)
GGCUAGAACUAGUGGAUCCCCCGGCGCCCGGCGGCUCGAGCCCGGGUAAGUGUAAAUAGUCUGCAUGCCGCCGGGCGCCAUGCCUGCAGGUCGACUCUAGAAAACAUG,binding signal,PUM1 PUF domain R8-LWK,4.16 log2 enrichment (interaction score)
same,binding signal,PUM1 PUF domain R6-TWL,0.99 log2 enrichment (interaction score)
same,binding signal,PUM1 PUF domain R3-ARC,3.8 log2 enrichment (interaction score)
same,binding signal,PUM1 PUF domain R8-KRA,1.2 log2 enrichment (interaction score)
same,binding signal,PUM1 PUF domain R3-GFF,5.53 log2 enrichment (interaction score)
same,binding signal,PUM1 PUF domain R6-LYC,3.91 log2 enrichment (interaction score)
GGCUAGAACUAGUGGAUCCCCCGGCGCCCGGCGGCUCGAGCCCGGGUAAGUGUAAGUAGUCUGCAUGCCGCCGGGCGCCAUGCCUGCAGGUCGACUCUAGAAAACAUG,binding signal,PUM1 PUF domain R3-ARC,0.43 log2 enrichment (interaction score)
same,binding signal,PUM1 PUF domain R3-GVE,3.97 log2 enrichment (interaction score)
same,binding signal,PUM1 PUF domain R3-TWG,4.61 log2 enrichment (interaction score)
GGCUAGAACUAGUGGAUCCCCCGGCGCCCGGCGGCUCGAGCCCGGGUAAGUGUAAAUCGUCUGCAUGCCGCCGGGCGCCAUGCCUGCAGGUCGACUCUAGAAAACAUG,binding signal,PUM1 PUF domain R1-GRS,2.75 log2 enrichment (interaction score)
same,binding signal,PUM1 PUF domain R1-KSS,4.09 log2 enrichment (interaction score)
GGCUAGAACUAGUGGAUCCCCCGGCGCCCGGCGGCUCGAGCCCGGGUAAGUGUGAAUAGUCUGCAUGCCGCCGGGCGCCAUGCCUGCAGGUCGACUCUAGAAAACAUG,binding signal,PUM1 PUF domain R5-QRW,4.36 log2 enrichment (interaction score)
